Reference: PubChem BioAssay (NCI)
The panel holds about 83,000 compounds, 20% with a hit somewhere; the sample as a whole holds those more often.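 Growth was measured after 48 h exposure to one concentration of compound in 96-well plates. Values under 10 count as active.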 Calls of active or inactive are those of the source.

Columns and labels:
Experiment in all cases: NCI-60 one-dose screen, 48 h (100 = growth as untreated, 0 = no growth, -100 = all killed)
[1] = test system: SK-MEL-2 melanoma; conditions: 10 µM unless noted
[2] = test system: EKVX NSCLC; conditions: 10 µM
[3] = test system: SN12C renal; conditions: 10 µM unless noted
[4] = test system: UO-31 renal; conditions: 10 µM unless noted
[5] = test system: TK-10 renal; conditions: 10 µM unless noted
[6] = test system: ACHN renal; conditions: 10 µM unless noted
[7] = test system: CAKI-1 renal; conditions: 10 µM unless noted
[8] = test system: A498 renal; conditions: 10 µM unless noted
[9] = test system: CCRF-CEM leukemia; conditions: 10 µM
[10] = test system: MOLT-4 leukemia; conditions: 10 µM unless noted
[11] = test system: OVCAR-8 ovarian; conditions: 10 µM unless noted
[12] = test system: OVCAR-5 ovarian; conditions: 10 µM unless noted
[13] = test system: OVCAR-4 ovarian; conditions: 10 µM unless noted
[14] = test system: SK-OV-3 ovarian; conditions: 10 µM unless noted
[15] = test system: IGROV1 ovarian; conditions: 10 µM unless noted
[16] = test system: OVCAR-3 ovarian; conditions: 10 µM unless noted
[17] = test system: HS 578T breast; conditions: 10 µM unless noted
[18] = test system: NCI/ADR-RES ovarian; conditions: 10 µM unless noted
[19] = test system: RPMI-8226 leukemia; conditions: 10 µM unless noted
[20] = test system: SR leukemia; conditions: 10 µM unless noted

Measured: growth

O=C(Cc1ccccc1[N+](=O)[O-])c1ccc2c(c1)OCO2
inactive: [1] 99.4% | [2] 97.5% | [3] 96% | [4] 80.1% | [5] 91.6% | [6] 103% | [7] 97.8% | [8] 77.9% | [9] 76.3% | [10] 86.6% | [11] 104% | [12] 104% | [13] 102% | [14] 90.1% | [15] 114% | [16] 103% | [17] 93.3% | [18] 106%

COc1ccccc1C(=O)Nc1cccc(-c2cc(=O)c3c(OC)c(OC)c(OC)cc3o2)c1
inactive: [1] 31.1% | [2] 61.7% | [3] 41% | [4] 15.3% | [5] 53.4% | [6] 43% | [7] 65.1% | [8] 44.9% | [9] 16% | [10] 28.8% | [11] 38.7% | [12] 81.2% | [13] 59.1% | [14] 100% | [16] 51.3% | [17] 23.6% | [18] 58.3%
active: [19] 6.75%

COc1ccc(NC(=O)/C=C(C)/C=C/C=C(C)/C=C/C2=C(C)CCCC2(C)C)cc1
inactive: [1] 61.6% | [2] 82.7% | [3] 65.9% | [4] 53% | [5] 61.6% | [6] 54% | [7] 66.6% | [8] 91.1% | [9] 60.6% | [10] 76.1% | [19] 43.9% | [11] 37% | [12] 94.8% | [13] 80.1% | [14] 86.2% | [16] 66.5% | [17] 87.9% | [18] 80.1%

Cc1ncc(C(=O)Nc2ccc(CN3CCN(C)CC3)c(C(F)(F)F)c2)cc1C#Cc1c(N)ncc2ccc(F)cc12
active: [1] 0.14% | [2] -7.75% | [4] 6.12% | [5] -89.2% | [6] -15.8% | [8] -65.1% | [9] -47.6% | [10] -57.9% | [19] -43.6% | [11] -74.8% | [12] -45.3% | [13] -58.6% | [15] -76% | [16] -23.4% | [17] -1.46% | [18] -29.7%
inactive: [3] 19.1% | [7] 20.8% | [14] 41.4%

O=C(N/N=C/c1ccccc1Cl)c1cccc2ccccc12
inactive: [1] 108% | [2] 99.6% | [3] 94.9% | [4] 91.5% | [5] 113% | [6] 105% | [7] 96.8% | [8] 85.4% | [9] 88.3% | [10] 112% | [11] 82.2% | [12] 104% | [13] 103% | [14] 98.6% | [15] 106% | [16] 110% | [17] 95.6% | [18] 107%

Nc1nc2c(c3cnccc13)C(c1ccc(Cl)c(Cl)c1)Cc1cnccc1-2 (centres undefined)
active: [1] -36.3% | [2] 5.75% | [3] 2.42% | [4] -39.9% | [5] -40% | [6] -67.1% | [7] 4.1% | [8] -45.6% | [9] 3.33% | [20] 5.08% | [19] -5.48% | [11] 9.87% | [12] -1.65% | [14] 2.34% | [15] 7.84% | [16] -44.8% | [17] 9.27% | [18] -13.2%
inactive: [13] 14.7%

O=C(O)/C(Br)=C/c1c[nH]c2ccc(Br)cc12
inactive: [1] 99% | [2] 119% | [3] 108% | [4] 88.8% | [5] 117% | [6] 104% | [7] 97.6% | [8] 132% | [10] 31.8% | [19] 114% | [11] 106% | [12] 90.6% | [13] 59.7% | [14] 171% | [15] 98.2% | [16] 105% | [17] 105% | [18] 102%
active: [9] -46.1%

O=C(Nc1cccc(Cn2c(=O)[nH]c3ccc(Oc4ncccn4)cc3c2=O)c1)c1ccc(Cl)cc1
inactive: [1] 59.5% | [2] 52.3% | [3] 63.5% | [4] 47.7% | [5] 58.5% | [6] 40.3% | [7] 60.9% | [8] 53.4% | [9] 47% | [10] 22.5% | [19] 25.5% | [11] 31.8% | [12] 99% | [13] 31.5% | [14] 66% | [16] 65.1% | [17] 49.2% | [18] 71.2%

O=C(Nc1cccc(Cn2c(=O)[nH]c3ccc(Oc4ncccn4)cc3c2=O)c1)c1cc(Cl)cc(Cl)c1
inactive: [1] 55.1% | [2] 72.3% | [3] 59.4% | [4] 65.6% | [5] 71.5% | [6] 19.8% | [7] 91% | [8] 85.3% | [9] 77.9% | [10] 63.8% | [19] 60.9% | [11] 51.4% | [12] 70% | [13] 41.5% | [14] 66.5% | [15] 49% | [16] 81.2% | [17] 56.7% | [18] 86.3%

COc1cc(NC(=O)CSc2nc3ccc(Cl)cc3c(=O)n2-c2ccc(F)cc2)cc(OC)c1OC
inactive: [1] 92.6% | [2] 67.8% | [3] 78.7% | [4] 40.6% | [5] 97.8% | [6] 85.6% | [7] 71.5% | [8] 34.8% | [9] 94% | [10] 61.8% | [19] 39.2% | [11] 88.8% | [12] 88.7% | [13] 77.2% | [14] 87.6% | [15] 86.6% | [16] 80.6% | [17] 75% | [18] 81%

Cc1ncc(C(=O)Nc2ccc(CN3CCN(C)CC3)c(C(F)(F)F)c2)cc1C#Cc1c(N)ncc2ccccc12
active: [1] -76.9% | [2] -89.5% | [3] -99.1% | [4] -99.1% | [5] -99.4% | [6] -100% | [7] 2.22% | [8] -98% | [9] -48.3% | [10] -67.6% | [19] -47.5% | [11] -85.7% | [12] -92.6% | [13] -58.8% | [14] -2.88% | [15] -77.1% | [16] -68.9% | [17] -25.5% | [18] -70%

O=C1C(Cl)=C(SC2=NCCN2)C(=O)c2ccccc21
inactive: [1] 66.7% | [2] 94.4% | [3] 74% | [4] 48.3% | [5] 173% | [6] 83.5% | [7] 93.9% | [8] 119% | [9] 61.7% | [10] 68.9% | [11] 65.8% | [12] 97.4% | [13] 80.5% | [14] 93.5% | [15] 49.9% | [16] 46.8% | [17] 93.1% | [18] 86.8%

CCCCCCCCCCCCCCCCCC1=NCCN1CS(=O)(=O)O
inactive: [1] 69.9% | [2] 80.1% | [3] 53.2% | [4] 16.6% | [5] 89.4% | [6] 47.7% | [7] 17.3% | [8] 87.2% | [10] 12.3% | [19] 65% | [11] 36.1% | [12] 76.9% | [13] 82.4% | [14] 70.4% | [16] 50.9% | [18] 59.2%
active: [9] -5.55% | [15] -23.8%

NC(N)=Nc1ccc(/C=C2\C=Cc3ccccc32)cc1
inactive: [1] 85.6% | [2] 75.7% | [3] 79.3% | [4] 49.1% | [5] 78.1% | [6] 67.8% | [7] 64.2% | [8] 47.7% | [9] 49.4% | [10] 37.2% | [11] 71.7% | [12] 80.7% | [13] 77.7% | [14] 78.6% | [15] 51.2% | [16] 72.9% | [17] 81.3% | [18] 80.9%

COc1cccc(CNC(=O)c2cccc(C3CC(=O)c4c(cc(OC)c(OC)c4OC)O3)c2)c1 (centres undefined)
inactive: [1] 38.5% | [2] 72.4% | [3] 72.7% | [4] 51.6% | [5] 87.7% | [6] 47.9% | [7] 77.3% | [8] 81.7% | [9] 13.3% | [10] 67% | [19] 32.9% | [11] 67.1% | [12] 89.1% | [13] 78.3% | [14] 81.7% | [15] 46.5% | [16] 12.6% | [17] 102% | [18] 41.7%

Cc1ccc(C(=O)Nc2ccc(CN3CCN(C)CC3)c(C(F)(F)F)c2)cc1C#Cc1cnc(N)c2ccc(F)cc12
active: [1] -56.2% | [2] -92.2% | [3] -90.8% | [4] -97.3% | [5] -84.5% | [6] -100% | [7] -58% | [8] -69.9% | [9] -58.7% | [10] -67.1% | [19] -59.4% | [11] -70.9% | [12] -90.2% | [13] -60.8% | [14] 1.66% | [15] -82.9% | [16] -83.3% | [17] -30.2% | [18] -52.4%

CCn1cc(C(=O)O)c(=O)c2cc(F)c(N3CCN(S(=O)(=O)c4ccc(Cl)cc4)CC3)cc21
inactive: [1] 43.8% | [2] 78.1% | [3] 11.6% | [4] 51.1% | [5] 53.6% | [6] 28.7% | [7] 43.6% | [10] 23.6% | [11] 12.6% | [12] 51.9% | [13] 37.7% | [14] 40.8% | [16] 28.2% | [17] 18.9% | [18] 68.7%
active: [8] -6.18% | [9] -0.845% | [15] 9.37%
